IDH1 R132H inh: blocks human mutant IDH1 R132H enzyme. Potency, µM (doses to about 76.6 µM), inactives show at the highest dose activity change, negative = inhibition, usual class: inhibitors. O75874. 0.093% of 390,000 active. IDH1-R132H enzyme, NADPH consumption, diaphorase/resazurin fluorescence; note: % is set by controls: 0 for no effect and ±100 for the full control effect; nearly all actives have a fitted effect of over 65% in size
Target sequence (O75874 whole entry R132H, stated change not applied): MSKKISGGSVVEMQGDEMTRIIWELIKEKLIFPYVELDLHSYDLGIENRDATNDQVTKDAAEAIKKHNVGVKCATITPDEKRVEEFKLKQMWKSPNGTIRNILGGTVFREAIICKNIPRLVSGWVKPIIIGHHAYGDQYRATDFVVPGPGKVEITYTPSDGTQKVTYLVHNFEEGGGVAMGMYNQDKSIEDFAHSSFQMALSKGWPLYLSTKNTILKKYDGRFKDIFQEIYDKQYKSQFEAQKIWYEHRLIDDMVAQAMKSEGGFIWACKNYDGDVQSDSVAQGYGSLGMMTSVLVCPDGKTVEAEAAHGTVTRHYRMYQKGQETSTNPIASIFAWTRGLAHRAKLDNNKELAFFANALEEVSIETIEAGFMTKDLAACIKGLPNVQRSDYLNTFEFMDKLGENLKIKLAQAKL
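IDH1-R132H (0.5 ug/mL) preincubated 30 min with compound, then NADPH (0.016 mM) and alpha-KG (2 mM) added; 80 min at RT, pH 7.5. Remaining NADPH coupled via diaphorase/resazurin to fluorescence (540/590 nm); concentration-response curves normalized to no-enzyme control.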
ELG1 DNA repair: inhibitors of ELG1-dependent DNA repair in HEK293T cells | 2.3% of 330,000 active | AID 504467 | HEK293T ELG1-luciferase reporter, luminescence, 16 h; DNA damage induced by 5-fluorouridine | Potency, µM (highest dose often 46.1 µM), inactives show at the top dose activity change, negative = inhibition, hits mostly inhibitors; note: % is set by controls: 0 for no effect and ±100 for the full control effect; nearly all actives have a fitted effect of over 55% in size
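Luminescence from the luciferase reporter, measured 30 min after ONE-Glo reagent at room temperature, was the read-out. Beforehand, 2,000 cells per well were exposed for 16 hr at 37 °C to 5-fluorouridine together with compound or vehicle.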
Nrf2 ARE act: activates Nrf2 signaling; AREc32 ARE-luciferase reporter (MCF7-derived line), luminescence, 24 h; Potency, µM (series often up to 46.1 µM), for inactives: at the top dose activation, usual class: activators; 0.31% of 410,000 active; note: % of control where 0% means no effect; nearly all actives have a fitted effect of over 65% in size
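Luminescent ARE reporter assay in AREc32_Fluc cells: overnight plating at 37 deg C, 24 hr compound incubation, Steady-Glo added, 30 min RT before reading.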
A549 tox-1: kills or reduces viability of A549 cells in Nrf2 counter-screen; A549 ARE-Fluc cells, CellTiter-Fluor viability, 18-24 h; Potency, µM (top dose mostly 46 µM), without a hit: at the highest dose activity change, negative = cytotoxicity, usual class: inhibitors; 0.16% of 390,000 active; AID 504648; note: % is set by controls: 0 for no effect and ±100 for the full control effect
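A549 ARE_Fluc cells in 5% FBS OPTI-MEM were exposed to compounds in concentration-response for 18-24 h at 37 deg C. Viability was read by CellTiter-Fluor fluorescence (Ex 405/Em 525) after 30 min, before the luciferase read.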
Nrf2 block: blocks Nrf2 signaling; Potency, µM (highest dose often 46 µM), for inactives: top-dose activity change, negative = inhibition, most hits filed as inhibitors; A549 ARE-Fluc reporter, luciferase luminescence, 18-24 h; 2.1% of 360,000 active; note: % is set by controls: 0 for no effect and ±100 for the full control effect; nearly all actives have a fitted effect of over 60% in size
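A549 ARE_Fluc cells (5000/well, 5% FBS OPTI-MEM) pre-incubated 2 h, then treated with compounds 18-24 h at 37C/5% CO2 in concentration-response. CellTiter-Fluor viability read first; BugLite luciferase luminescence after 15 min at room temperature gives Nrf2 activity.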
FLuc enzyme inh: counter-screen for Nrf2 inhibitors: firefly luciferase enzyme inhibition | shares compounds with Nrf2 block | purified firefly luciferase, luminescence inhibition | Potency, µM (series often up to 57.5 µM), for the others: at the highest dose activity change, negative = inhibition, most hits filed as inhibitors | 4% of 1,400 active | AID 720522; note: % is set by controls: 0 for no effect and ±100 for the full control effect; nearly all actives have a fitted effect of over 65% in size
A549 tox-2: counter-screen for Nrf2 inhibitors: cytotoxicity in A549 ARE cells; A549 ARE-Fluc cells, cytotoxicity counterscreen; shares compounds with Nrf2 block; Potency, µM (series often up to 46.1 µM), inactives show at the top dose activity change, negative = cytotoxicity, actives largely listed as inhibitors; 2% of 1,400 active;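 note: cells exposed to compounds for 18 to 24 hours; % is set by controls: 0 for no effect and ±100 for the full control effect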
ARE-Fluc inh: Nrf2 inhibition confirmed, A549 ARE-luciferase. shares compounds with Nrf2 block. A549 ARE-firefly luciferase reporter, luminescence. Potency, µM (doses to about 46.1 µM), for inactives: top-dose activity change, negative = inhibition, hits mostly inhibitors. 74% of 1,400 active; note: % is set by controls: 0 for no effect and ±100 for the full control effect; nearly all actives have a fitted effect of over 65% in size
Numbers without * were called inactive; ? = inconclusive; · = no result shown. Compounds with a hit are over-represented: about 3.8% of the library has one in this group of screens. Calls come from the whole dose curve; as a rule, active = well fitted curve in the direction sought with a large enough effect; inconclusive = small, poorly fitted or top-dose-only effect, or another doubt; inactive = no such curve, though single readings can be large; an effect the other way counts as inactive or inconclusive. Potency is the fitted concentration of half-maximal effect.

SMILES	IDH1 R132H inh	ELG1 DNA repair	Nrf2 ARE act	A549 tox-1	Nrf2 block	FLuc enzyme inh	A549 tox-2	ARE-Fluc inh
O=S(=O)(NCc1cn2ccsc2n1)c1ccc(Oc2ccccc2)cc1	9.9%	?	0.3%	?	7.31µM*	-0.6%	-5.8%	7.31µM*
O=C(NCc1nnc(-c2nc3ccccc3[nH]2)o1)C1CCCCC1	·	·	·	-5.5%	-8.2%	·	·	·
COc1cc2c(cc1OC)CN(C(=O)CN1CCN(S(=O)(=O)c3ccccc3Br)CC1)CC2	0.4%	?	-0.6%	-6.8%	1.84µM*	2.7%	-16.4%	-4.7%
COc1ccc(NC(=O)CCc2nnc3n(Cc4ccccc4Cl)c(=O)c4ccccc4n23)cc1	-6.8%	·	0.5%	-9.0%	?	·	·	·
C=CC[n+]1c(-c2ccc(C)cc2)csc1Nc1ccc(NC(C)=O)cc1	-11.9%	?	2.3%	-13.3%	6.51µM*	-25.5%	-8.3%	6.51µM*
COc1ccccc1CCNC(=O)CCCn1c(=O)c2cccn2c2cccnc21	·	·	0.4%	-15.0%	?	·	·	·
CCC1CCCCN1S(=O)(=O)c1ccc(NC(=O)c2snnc2C)cc1 (stereo not drawn)	0.1%	?	-0.4%	-5.0%	?	·	·	·
CC(=O)c1ccc(N2CCN(C(=S)Nc3ccc(Oc4ccccc4)cc3)CC2)cc1	5.8%	5.8µM*	1.7%	?	6.51µM*	-9.1%	-0.7%	8.2µM*
C[C@]12C=CC(=O)C=C1CC[C@@H]1[C@@H]2[C@@H](O)C[C@@]2(C)[C@H]1CC[C@]2(O)C(=O)COC(=O)CCC(=O)NCCc1ccc(O)cc1	-10.3%	4.7%	-0.5%	-0.5%	0.116µM*	-0.2%	8.2µM*	5.8µM*
CCN(c1ccccc1)S(=O)(=O)c1cccc(C(=O)OCC(=O)c2c(N)n(C)c(=O)n(C)c2=O)c1	0.5%	·	0.5%	-5.3%	?	·	·	·
COc1ccc(CC(=O)NCC2CCCN(Cc3cccc(SC)c3)C2)cc1 (stereo not drawn)	-0.9%	2.8%	0.3%	11.9%	7.3%	·	·	·
CCOc1ccc(-n2c(SCc3cc(=O)oc4cc(C)ccc34)nnc2-c2cccnc2)cc1	5.1%	-6.8%	-0.4%	-8.7%	?	·	·	·
CCOC(=O)O[C@]1(C(=O)COC(=O)CC)CC[C@H]2[C@@H]3CCC4=CC(=O)C=C[C@]4(C)[C@H]3[C@@H](O)C[C@@]21C	11.9%	6.8%	6.0%	-4.8%	0.058µM*	-1.2%	-9.7%	0.058µM*
CC(C)(C)c1ccc(-c2noc(CCC(=O)NCc3ccco3)n2)cc1	0.6%	1.5%	6.4%	11.6µM*	0.0184µM*	1.2µM*	-6.3%	0.82µM*
O=C(Nc1nc2ccccc2n1CCN1CCOCC1)c1ccccc1	14.8%	?	-0.7%	-0.5%	0.3%	·	·	·
O=C(COc1cccc(NC(=O)c2cccc([N+](=O)[O-])c2)c1)c1ccc(F)cc1	1.9%	?	0.5%	-9.6%	?	·	·	·
CCN(CC)S(=O)(=O)c1ccc(NC(=O)c2ccc(CN3CCOCC3)cc2)cc1	0.0%	?	0.1%	-4.2%	3.66µM*	1.3%	-7.1%	3.66µM*

Source: PubChem BioAssay
